From PubChem BioAssay (NCATS) come the findings set out here.

SMILES strings stand for the structures. Inconclusive results are not listed. Active and inactive are the calls of the source. Unless noted, the call rests on the fitted dose curve; in most records, active means well fitted curve in the direction sought with a large enough effect; inconclusive means small, poorly fitted or top-dose-only effect, or another doubt; inactive means no such curve, though single readings can be large; an effect the other way counts as inactive or inconclusive.

For experiment [1], the target named is Transient receptor potential cation channel subfamily V member 1 (Homo sapiens) (UniProt Q8NER1). The experiment can be described thus: HTS Assay for Compounds that Act as Enhancers of the Vanilloid Receptor 1 (AID 488979). Further: 0% is about no effect. The method, boiled down: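 Calcium influx kinetics via Fluo-8 (480/520 nm) in TRPV1-expressing cells, 2000/well cultured overnight at 35.5C. Compound-alone read 3 min (agonist phase), followed by EC20 capsaicin challenge for 2 min (enhancer phase).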

The target of experiment [2] is Thyrotropin receptor (Homo sapiens) (UniProt P16473). As to the kind of experiment: qHTS Assay for Antagonists of the Thyroid Stimulating Hormone Receptor (AID 488980). Further: series mostly up to about 58 µM; 0% is about no effect. The method, boiled down:
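HEK293 cells transfected with human TSHR, suspended in HEPES-buffered HBSS with 70 uM RO 20-1724, were treated with compounds plus TSH at EC80 (4 nM final). cAMP was measured by competitive HTRF (cryptate anti-cAMP antibody, cAMP-d2 acceptor).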

Experiment [3] concerns the target D(1A) dopamine receptor (Homo sapiens) (UniProt P21728). As to the kind of experiment: HTS Assay for Allosteric Agonists of the Human D1 Dopamine Receptor: Primary Screen for Agonists (AID 488981). Further: 0% is about no effect. The method, boiled down:
(§1)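 Calcium flux in an inducible, force-coupled HEK293 Trex D1 line (overnight at 30 C): agonist mode is the 180 s kinetic read after compound; potentiator mode is the following 180 s read after dopamine at EC20.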

Experiment [4] shares this target. The experiment can be described thus: HTS Assay for Allosteric Agonists of the Human D1 Dopamine Receptor: Primary Screen for Antagonists (AID 488983).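 Further: calcium flux response to an EC80 dopamine challenge measured with no-wash dye; on the % scale 0 is the no-effect control and ±100 the full control effect; nearly all actives have a fitted effect of over 65% in size.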 The method, boiled down:
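Calcium flux readout, no-wash dye, inducible HEK293 T-REx D1 line (force-coupled). Compound added after 10 s baseline, 180 s kinetic read; then dopamine at EC80, further 180 s read.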

Experiment [5] can be described thus: Validation screen for small molecules that induce genotoxicity in human embryonic kidney (HEK293T) cells expressing luciferase-tagged ELG1 (AID 493106). Further: 0% is about no effect. The method, boiled down: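 qHTS format; 2,000 HEK293T ELG1-luc cells/well; 23 nL compound via pin tool; 16 hr, 37 °C/5% CO2; ONE-Glo, 30 min RT; luminescence read.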
In experiment [6] the target is ATPase family AAA domain-containing protein 5 (Homo sapiens) (UniProt Q96QE3). The experiment can be described thus: Validation screen for small molecules that inhibit ELG1-dependent DNA repair in human embryonic kidney (HEK293T) cells expressing luciferase-tagged ELG1 (AID 493107). Further: nearly all actives have a fitted effect of over 70% in size. Further: potency means the concentration at half of the fitted maximal effect. The method, boiled down: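 ELG1-luciferase HEK293T reporter; 5-fluorouridine + compound/DMSO, 16 hr, 37 °C, 5% CO2; ONE-Glo 30 min RT; luminescence read, qHTS format.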

Experiment [7] deals with Thyrotropin-releasing hormone receptor (Homo sapiens) (UniProt P34981). As to the kind of experiment: qHTS for Small Molecule Agonists and Allosteric Enhancers of Human TRH Receptor: Validation Screen for Agonists (AID 493127;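 active means calcium activation more than 3 SD above the typical response in the agonist read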;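 further: intracellular calcium rise by fluo-8 fluorescence before TRH EC20 addition; 0% is about no effect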). The note with it: TRH receptor agonist cell assay; at 2 µM; stronger effect = higher value. The method, boiled down: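 Read-out: intracellular calcium release measured kinetically by FDSS (fluo-8, ex 480/em 530 nm), 1 reading/s after a 10-cycle baseline. TRHR cells, 2000/well, cultured 18 h at 33.5C, dye-loaded at room temp. Compound-evoked positive calcium signal flags agonists.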

A short description of experiment [8]: Nrf2 qHTS screen for inhibitors: Validation (AID 493153; active means well fitted inhibition curve with a large enough effect in the main read-out, with a control signal flat, not every such curve was filed as active; further: potency means the concentration at half of the fitted maximal effect). The following applies: Potency: luciferase luminescence; viability change: measured here: cytotoxicity max response. The method, boiled down:
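Concentration-response test in A549 ARE_Fluc reporter cells (5% FBS OPTI-MEM), compound exposure 18-24 h at 37°C, 5% CO2. Cell viability measured first by CellTiter-Fluor fluorescence; ARE-driven luciferase luminescence then measured as Nrf2 activity.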

A short description of experiment [9]: qHTS for Inhibitors of Cell Surface uPA Generation: Validation Assay (AID 493164).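 Further: RAW 264.7 macrophage cells exposed to compound for 18 h; 0% is about no effect.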 The method, boiled down: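 Compounds are titrated over seven points (2.45 nM–38.3 uM final) onto pre-plated RAW 264.7 cells and incubated for 18 h. Retained intracellular ATP, measured with ATP-Lite, indicates blocked lethal factor entry.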
In experiment [10] the target is Galactokinase (Homo sapiens) (UniProt P51570). As to the kind of experiment: qHTS Validation Assay for Inhibitors of Human Galactokinase (GALK) (AID 493189). Further: 0% is about no effect. The method, boiled down: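 GALK (5 nM) with 35 uM ATP and 100 uM galactose in HEPES pH8.0, MgCl2, NaCl, DTT, BSA; 1 h at room temperature. Residual ATP read by Kinase-Glo Plus luminescence after 10 min.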
The nature of experiment [11]: Validation screen for small molecules that induce DNA re-replication in SW480 colon adenocarcinoma cells (AID 504364). Further: 0% is about no effect. The method, boiled down: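 Read-out: total Hoechst intensity of nuclei by fluorescence scanning imager; hits raise the fraction of nuclei with elevated DNA content. Cells received compound for 48 hr at 37 C before a 40 min stain.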
In experiment [12] the target is Peptidyl-prolyl cis-trans isomerase NIMA-interacting 1 (Homo sapiens) (UniProt Q13526). The experiment can be described thus: qHTS Validation Assay to Find Inhibitors of Pin1 (AID 504536; active means well fitted inhibition curve with a large enough effect in the polarisation, with a control signal flat, not every such curve was filed as active; the % refers to the polarisation;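 further: 0% = full Pin1 enzyme wells and -100% = no-enzyme wells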). The method, boiled down:
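Fluorescence polarization competition: compounds (titration) displace HiFluor-488-labeled Pin1-1b peptide from Pin1 (0.3 uM final) in pH 7.5 HEPES buffer with DTT, 10 min at room temperature; %Activity normalized to no-enzyme wells, curves fitted.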

The target of experiment [13] is Phosphoglycerate kinase, glycosomal (Trypanosoma brucei brucei) (UniProt P07378). As to the kind of experiment: qHTS Validation Assay to Find Inhibitors of Phosphoglycerate Kinase (AID 504547).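 Further: control wells lack PGK and mark full inhibition.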 The method, boiled down:
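Luminescence end-point (Kinase-Glo Plus, 10 min) after a 60 min room-temperature coupled reaction. GAPDH at 100nM final supplies 1,3-BPG to PGK. Buffer: 100mM TEA pH 7.6, 5mM MgCl2, 0.01% Tween-20. Wells lacking PGK served as controls.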

The target in experiment [14] is phosphoglycerate mutase (Leishmania major) (UniProt Q4Q090). The experiment can be described thus: qHTS Validation Assay to Find Inhibitors of Phosphoglycerate Mutase (AID 504548).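 Further: end-point luminescence from Kinase-GloPlus after the PGAM reaction; series mostly up to about 58 µM; on the % scale 0 is the no-effect control and ±100 the full control effect.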 The following applies: Potency: inhibition qHTS. The method, boiled down: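 Inhibition of L. major PGAM was assessed by Kinase-GloPlus luminescence following a 45-minute room-temperature reaction with enzyme at 1.25nM final.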

For experiment [15], the target named is Ubiquitin carboxyl-terminal hydrolase 1 (Homo sapiens) (UniProt O94782). The experiment can be described thus: Inhibitors of USP1/UAF1: Pilot qHTS (AID 504865). Further: nearly all actives have a fitted effect of over 35% in size. Further: potency means the concentration at half of the fitted maximal effect. The method, boiled down:
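USP1/UAF1 complex (1nM) preincubated with compound 15 min at room temperature, then Ub-Rho substrate (150nM final) added. Fluorescence read kinetically at 480/540 nm, 6 reads every 60 seconds. Buffer: 50mM HEPES pH 7.8, 0.5mM EDTA, 0.1 mg/ml BSA, 1mM TCEP, 0.01% Tween-20.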

Experiment [16] is described as follows: qHTS for Inhibitors of ATXN expression: Validation of Cytotoxic Assay (AID 588349). Further: potency means the concentration at half of the fitted maximal effect. The method, boiled down:
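Cytotoxicity counter-screen: HEK293 cells exposed to compound titrations, 72 hr, 37 degrees C. Read-out is intracellular ATP (CellTiter Glo luminescence) as a viability measure.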

Experiment [17] is described as follows: qHTS for Inhibitors of ATXN expression: Validation (AID 588378). Further: nearly all actives have a fitted effect of over 75% in size. Further: potency means the concentration at half of the fitted maximal effect. The method, boiled down:
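Luminescence from an ATXN2-FFLuc reporter in HEK293 cells served as read-out after 24 h compound treatment at 37 degrees C; CellTiter-Fluor fluorescence was recorded first to assess viability.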

For experiment [18], the target named is D(1A) dopamine receptor (Homo sapiens) (UniProt P21728). As to the kind of experiment: HTS Assay for Allosteric Agonists of the Human D1 Dopamine Receptor: Primary Screen for Potentiators (AID 488982). Further: 0% is about no effect. The method, boiled down:
as §1

Thyrotropin-releasing hormone receptor (Homo sapiens), sequence (P34981 whole entry, looked up): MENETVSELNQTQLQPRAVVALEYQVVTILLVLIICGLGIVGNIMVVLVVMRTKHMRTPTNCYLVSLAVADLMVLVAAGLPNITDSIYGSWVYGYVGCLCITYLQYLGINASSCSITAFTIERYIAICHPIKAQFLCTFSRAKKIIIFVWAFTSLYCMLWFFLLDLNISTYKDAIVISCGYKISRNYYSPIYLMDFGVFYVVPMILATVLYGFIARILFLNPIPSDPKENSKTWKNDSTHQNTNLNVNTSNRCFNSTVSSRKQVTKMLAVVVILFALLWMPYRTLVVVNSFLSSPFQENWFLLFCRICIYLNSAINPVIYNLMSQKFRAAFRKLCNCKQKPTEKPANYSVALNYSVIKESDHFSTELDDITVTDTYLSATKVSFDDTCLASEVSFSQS
Ubiquitin carboxyl-terminal hydrolase 1 (Homo sapiens), sequence (O94782 whole entry, looked up): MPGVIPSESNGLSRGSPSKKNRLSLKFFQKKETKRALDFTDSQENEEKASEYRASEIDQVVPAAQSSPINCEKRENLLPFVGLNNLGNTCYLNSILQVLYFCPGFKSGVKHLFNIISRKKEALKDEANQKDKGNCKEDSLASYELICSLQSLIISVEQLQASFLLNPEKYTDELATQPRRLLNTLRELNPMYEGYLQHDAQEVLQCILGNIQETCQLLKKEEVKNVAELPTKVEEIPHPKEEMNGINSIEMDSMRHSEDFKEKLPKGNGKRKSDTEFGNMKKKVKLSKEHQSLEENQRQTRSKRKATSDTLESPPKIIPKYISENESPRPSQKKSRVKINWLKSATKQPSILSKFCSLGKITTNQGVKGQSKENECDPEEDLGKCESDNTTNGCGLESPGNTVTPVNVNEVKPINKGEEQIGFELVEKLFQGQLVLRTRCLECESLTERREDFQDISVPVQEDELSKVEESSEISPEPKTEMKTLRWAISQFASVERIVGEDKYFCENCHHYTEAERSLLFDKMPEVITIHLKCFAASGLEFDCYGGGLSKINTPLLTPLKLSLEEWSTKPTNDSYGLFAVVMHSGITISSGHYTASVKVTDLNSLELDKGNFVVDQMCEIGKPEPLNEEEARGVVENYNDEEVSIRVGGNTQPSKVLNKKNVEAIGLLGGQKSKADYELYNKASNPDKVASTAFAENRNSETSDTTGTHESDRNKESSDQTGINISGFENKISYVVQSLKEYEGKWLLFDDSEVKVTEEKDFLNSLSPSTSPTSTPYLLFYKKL
Peptidyl-prolyl cis-trans isomerase NIMA-interacting 1 (Homo sapiens), sequence (Q13526 whole entry, looked up): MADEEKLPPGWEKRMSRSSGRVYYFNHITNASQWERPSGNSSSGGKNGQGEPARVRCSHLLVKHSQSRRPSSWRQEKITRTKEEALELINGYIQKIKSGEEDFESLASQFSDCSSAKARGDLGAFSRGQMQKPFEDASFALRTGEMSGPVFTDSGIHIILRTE
Phosphoglycerate kinase, glycosomal (Trypanosoma brucei brucei), sequence (P07378 whole entry, looked up): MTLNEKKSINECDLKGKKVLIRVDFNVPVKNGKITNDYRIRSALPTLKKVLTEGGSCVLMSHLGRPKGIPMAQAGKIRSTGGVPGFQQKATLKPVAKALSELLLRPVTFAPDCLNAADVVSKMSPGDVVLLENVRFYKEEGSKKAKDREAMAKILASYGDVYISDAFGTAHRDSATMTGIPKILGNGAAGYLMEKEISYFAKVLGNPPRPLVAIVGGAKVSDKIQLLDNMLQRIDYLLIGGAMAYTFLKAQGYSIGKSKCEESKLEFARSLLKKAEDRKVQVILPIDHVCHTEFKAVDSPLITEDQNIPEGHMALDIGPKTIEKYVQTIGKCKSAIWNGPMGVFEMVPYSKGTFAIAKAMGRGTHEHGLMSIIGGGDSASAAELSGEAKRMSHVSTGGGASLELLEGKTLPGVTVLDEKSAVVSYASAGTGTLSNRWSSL
Thyrotropin receptor (Homo sapiens), sequence (P16473 whole entry, looked up): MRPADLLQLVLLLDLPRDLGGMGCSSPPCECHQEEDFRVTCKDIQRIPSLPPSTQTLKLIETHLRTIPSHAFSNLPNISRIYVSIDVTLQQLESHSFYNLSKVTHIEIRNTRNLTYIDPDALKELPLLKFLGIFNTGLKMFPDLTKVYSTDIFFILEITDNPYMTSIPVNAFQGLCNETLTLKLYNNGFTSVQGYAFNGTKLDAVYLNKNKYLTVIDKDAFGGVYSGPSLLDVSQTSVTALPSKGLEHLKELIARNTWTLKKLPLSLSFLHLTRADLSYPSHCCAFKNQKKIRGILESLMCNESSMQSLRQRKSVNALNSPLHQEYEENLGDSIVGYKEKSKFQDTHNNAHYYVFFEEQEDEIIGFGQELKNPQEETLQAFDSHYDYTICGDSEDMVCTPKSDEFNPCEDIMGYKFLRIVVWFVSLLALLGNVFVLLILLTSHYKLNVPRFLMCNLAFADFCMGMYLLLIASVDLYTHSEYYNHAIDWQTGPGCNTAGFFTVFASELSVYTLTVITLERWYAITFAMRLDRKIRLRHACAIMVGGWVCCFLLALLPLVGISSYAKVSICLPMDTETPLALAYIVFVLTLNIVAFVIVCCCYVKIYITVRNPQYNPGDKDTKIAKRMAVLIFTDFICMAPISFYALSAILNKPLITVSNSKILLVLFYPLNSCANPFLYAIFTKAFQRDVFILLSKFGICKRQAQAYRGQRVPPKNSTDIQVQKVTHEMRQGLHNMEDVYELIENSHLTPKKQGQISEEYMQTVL
Galactokinase (Homo sapiens), sequence (P51570 whole entry, looked up): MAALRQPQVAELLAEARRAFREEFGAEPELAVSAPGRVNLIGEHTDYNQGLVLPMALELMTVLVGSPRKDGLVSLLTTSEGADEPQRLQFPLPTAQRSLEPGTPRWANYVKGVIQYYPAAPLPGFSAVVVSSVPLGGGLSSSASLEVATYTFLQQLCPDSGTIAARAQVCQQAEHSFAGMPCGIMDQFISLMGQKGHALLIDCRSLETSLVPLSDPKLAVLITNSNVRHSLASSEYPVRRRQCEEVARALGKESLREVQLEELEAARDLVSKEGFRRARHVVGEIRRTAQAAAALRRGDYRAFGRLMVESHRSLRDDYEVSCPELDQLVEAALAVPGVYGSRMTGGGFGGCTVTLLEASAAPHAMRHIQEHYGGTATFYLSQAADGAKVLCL
D(1A) dopamine receptor (Homo sapiens), sequence (P21728 whole entry, looked up): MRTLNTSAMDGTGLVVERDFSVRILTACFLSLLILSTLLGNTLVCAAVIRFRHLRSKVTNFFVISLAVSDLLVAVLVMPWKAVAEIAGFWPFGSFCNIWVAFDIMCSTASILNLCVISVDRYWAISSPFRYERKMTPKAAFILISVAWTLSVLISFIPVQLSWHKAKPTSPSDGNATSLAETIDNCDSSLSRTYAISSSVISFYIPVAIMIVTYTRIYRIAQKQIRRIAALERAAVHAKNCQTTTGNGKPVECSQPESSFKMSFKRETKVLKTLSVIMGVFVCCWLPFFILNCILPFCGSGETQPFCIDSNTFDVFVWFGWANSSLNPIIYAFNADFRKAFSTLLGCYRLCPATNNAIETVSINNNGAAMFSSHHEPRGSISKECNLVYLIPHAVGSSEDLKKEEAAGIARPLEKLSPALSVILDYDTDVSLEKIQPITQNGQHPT
phosphoglycerate mutase (Leishmania major), sequence (Q4Q090 1-553): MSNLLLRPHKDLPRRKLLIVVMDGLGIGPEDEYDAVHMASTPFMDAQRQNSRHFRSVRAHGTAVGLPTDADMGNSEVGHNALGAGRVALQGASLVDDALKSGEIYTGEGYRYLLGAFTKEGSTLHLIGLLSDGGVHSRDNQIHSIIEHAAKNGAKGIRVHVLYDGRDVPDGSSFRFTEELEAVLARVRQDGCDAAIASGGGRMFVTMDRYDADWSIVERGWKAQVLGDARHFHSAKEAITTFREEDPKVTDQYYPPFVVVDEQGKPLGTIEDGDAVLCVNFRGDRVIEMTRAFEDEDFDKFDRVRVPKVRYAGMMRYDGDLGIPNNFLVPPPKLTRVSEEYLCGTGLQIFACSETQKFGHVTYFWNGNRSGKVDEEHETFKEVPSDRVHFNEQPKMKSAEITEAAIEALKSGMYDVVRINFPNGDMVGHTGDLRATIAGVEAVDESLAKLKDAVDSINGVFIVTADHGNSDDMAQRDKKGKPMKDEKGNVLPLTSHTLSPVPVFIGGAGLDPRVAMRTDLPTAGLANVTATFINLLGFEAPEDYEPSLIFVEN
Transient receptor potential cation channel subfamily V member 1 (Homo sapiens), sequence (Q8NER1 whole entry, looked up): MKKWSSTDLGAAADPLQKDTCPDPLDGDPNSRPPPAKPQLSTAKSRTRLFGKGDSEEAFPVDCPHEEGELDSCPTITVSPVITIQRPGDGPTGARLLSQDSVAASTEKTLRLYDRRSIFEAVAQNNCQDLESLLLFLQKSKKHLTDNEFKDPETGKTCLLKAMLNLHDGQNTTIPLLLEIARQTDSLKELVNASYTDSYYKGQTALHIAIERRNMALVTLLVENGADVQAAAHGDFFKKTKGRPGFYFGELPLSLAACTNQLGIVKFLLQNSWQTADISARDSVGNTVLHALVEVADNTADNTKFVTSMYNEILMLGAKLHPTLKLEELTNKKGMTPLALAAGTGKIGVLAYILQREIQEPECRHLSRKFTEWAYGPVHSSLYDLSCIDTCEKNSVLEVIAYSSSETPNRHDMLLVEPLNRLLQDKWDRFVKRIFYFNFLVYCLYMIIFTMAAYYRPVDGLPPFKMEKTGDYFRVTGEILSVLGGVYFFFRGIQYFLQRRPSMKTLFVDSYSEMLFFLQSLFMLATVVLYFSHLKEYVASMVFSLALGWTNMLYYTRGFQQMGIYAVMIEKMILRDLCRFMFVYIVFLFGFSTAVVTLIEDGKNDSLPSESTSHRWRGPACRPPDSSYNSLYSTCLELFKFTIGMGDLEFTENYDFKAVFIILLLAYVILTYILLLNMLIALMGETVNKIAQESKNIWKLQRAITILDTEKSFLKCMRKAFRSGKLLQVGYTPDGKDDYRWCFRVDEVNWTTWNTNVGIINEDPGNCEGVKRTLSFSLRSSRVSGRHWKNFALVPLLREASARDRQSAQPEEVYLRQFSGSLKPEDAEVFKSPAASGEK

For `NC(N)=[N+]1CCc2ccccc2C1`, the outcome in [1], in [2] and in experiment [9] was inactive. Moreover, the Potency result in [3], in experiment [4], in [5], in experiment [6], in experiment [10] and in experiment [11] was “inactive” in each case. Further, the Potency entry in experiment [12], in experiment [13], in [14], in experiment [15], in experiment [16] and in [17] was “inactive” throughout. In addition, in [7], the activation is -0.125% (inactive). In experiment [8], the Potency is 16.4 µM (active). Moreover, in [8], the viability change amounted to 6.22%.
`O=C(N[C@@H](Cc1ccccc1)C(=O)CCl)OCc1ccccc1`: the result in experiment [1], in experiment [2] and in experiment [9] was inactive. Moreover, the Potency entry in experiment [3], in [18], in [5], in experiment [10], in [11] and in experiment [12] was “inactive” in each case. In addition, in [14], the Potency result is “inactive”. Moreover, the Potency is 8.2 µM (active) in [6]; 14.6 µM (active) in [8]; 28.2 µM (active) in [15]; 3.55 µM (active) in [16]; 3.98 µM (active) in experiment [17]. Further, the activation in experiment [7] is -3.75% (inactive). In addition, in experiment [8], the viability change was -11.4%.
For the compound `CC(/C=C/c1cccc(Oc2ccc(F)cc2)c1)N(O)C(N)=O` (configuration not stated), the outcome in [1], in experiment [2] and in experiment [9] was inactive. Moreover, the Potency result in experiment [3], in [18], in experiment [4], in experiment [8], in experiment [10] and in [11] was “inactive” in each case. The Potency result in [12], in [13], in experiment [14], in experiment [15], in experiment [16] and in experiment [17] was “inactive” in each case. In addition, the activation in experiment [7] is 1% (inactive). In addition, the viability change in experiment [8] was 3.6%.
Turning to `CCn1c(=O)[nH]c2cc(Cl)c(Cl)cc21`, the result in experiment [1], in [2] and in [9] was inactive. The Potency result in experiment [3], in [18], in experiment [4], in experiment [10], in [11] and in experiment [12] was “inactive” throughout. Further, the Potency result in experiment [14], in experiment [15], in experiment [16] and in experiment [17] was “inactive” in each case.
Consider `O=C1C2C=CC=CC2=NC(=S)N1CCN1CCC(=C(c2ccc(F)cc2)c2ccc(F)cc2)CC1` (configuration not stated), for which the outcome in experiment [1], in experiment [2] and in [9] was inactive. In addition, the Potency entry in experiment [3], in experiment [18], in experiment [5], in experiment [6], in experiment [8] and in experiment [10] was “inactive” in each case. The Potency result in experiment [11], in [12], in [13], in [14], in experiment [15] and in experiment [16] was “inactive” in each case. Besides, the Potency entry in [17] is “inactive”. For the same compound, the activation in [7] was -4.38% (inactive). Besides, the viability change in experiment [8] was 6.28%.
Turning to `O=C(O)[C@H]1NCCC[C@H]1C(=O)O`, the result in experiment [1], in experiment [2] and in experiment [9] was inactive. Further, the Potency result in experiment [3], in experiment [4], in experiment [5], in experiment [6], in experiment [8] and in [10] was “inactive” in each case. Moreover, the Potency entry in [11], in [12], in experiment [13], in [14], in experiment [15] and in [16] was “inactive” each time. The Potency entry in experiment [17] was “inactive”. In experiment [7], the activation is -0.188% (inactive). For the same compound, in experiment [8], the viability change amounted to 11%.
As for `CN1CCN(c2nc3cc(C(F)(F)F)ccc3n3cccc23)CC1`, the result in [1], in [2] and in experiment [9] was inactive. Also, the Potency result in experiment [3], in [18], in [5], in experiment [6], in experiment [8] and in experiment [10] was “inactive” in each case. Moreover, the Potency entry in experiment [11], in experiment [12], in experiment [13], in [14] and in [15] was “inactive” each time. Moreover, the activation in experiment [7] was 1.06% (inactive). For the same compound, in [8], the viability change was 3.07%.
